Measured values from PubChem BioAssay (EPA / NIEHS).
Several values for one entry are separate records, joined by “and”; a condition that tells them apart may be missing. Identical values can stand only once. More than one record can exist for a structure, and the calls need not agree. Activity calls are given as the source filed them. How the source made its calls: active means hit-call score of the fitted dose curve at least 0.9, where 1 is the maximum; inactive means score below 0.9.

test: CCTE_Shafer_MEA_dev_inter_network_spike_interval_mean: CCTE's Neural Network Formation Assay for Mean Inter-network Spike Interval, Shafer Lab (AID 2284047);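 on AC50: potency for a decrease in mean inter-network spike interval below DMSO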
Protocol: CCTE_Shafer_MEA_dev assay is conducted using Axion Biosystems 48 well microelectrode array (MEA) plates and Maestro recording system. Each well of the MEA plate contains a grid of 16 microelectrodes embedded in the culture surface. Electrically active cells, such as neurons, can be cultured over the electrodes, and electrical activity in these cells can be recorded extracellularly. The spontaneous firing of neurons is captured from each electrode on a microsecond timescale providing both temporally and spatially precise data. […] The CCTE_Shafer_MEA_dev assay uses primary cultures of rat cortical neurons. Recordings are made on days post-plating 5, 7, 9 and 12. As these cultures mature over time, neural networks develop functional activity and form cohesive networks in which electrical activity can be highly coordinated. CCTE_Shafer_MEA_dev_inter_network_spike_interval_mean is 1 of 19 assay components of the CCTE_Shafer_MEA_dev assay. It measures the average time interval between network spikes (temporally-clustered groups of actional potential firing across multiple electrodes) as the average time between peaks of consecutive network spikes during a recording in a microelectrode array (MEA) using Axion Biosystems Maestro 768 channel amplifier with the AxIS adaptive spike detector. To collapse across multiple recordings made on days post-plating 5, 7, 9 and 12, the trapezoidal area-under-the-curve of the component is calculated.Data from the assay component CCTE_Shafer_MEA_dev_inter_network_spike_interval_mean was analyzed into 1 assay endpoint. This assay endpoint, CCTE_Shafer_MEA_dev_inter_network_spike_interval_mean, was analyzed in the negative analysis fitting direction relative to DMSO as the negative control and baseline of activity. Using a type of functional reporter, gain or loss-of-signal activity can be used to understand electrical activity.
On the day prior to culture, each well was coated thoroughly with 150 uL of 0.05% polyethyleneimine (PEI, Sigma Cat P3143) in 50 mM HEPES (Sigma Cat H7523) at a pH of 8. The plate was incubated at 37C for one hour. PEI was rinsed out with 500 uL of sterile water three times. Plates were stored at 4C until the day of culture. This culture was plated at a seeding density of 1.5 x 10^5 cells/well on a 48-well MEA plate, prepared as described above. Cells were administered via a 25 uL media/laminin ([…]; Sigma Cat L2020-1MG) drop directly onto the microelectrode array, as adding the cells with the laminin results in better attachment than pre-coating with laminin. After 2 hours, an additional 475 uL of cortical media was added and the cells returned to the incubator. Exposure starts at day 0 of plating and is continued over twelve days of network development until the experiment is terminated. Cells are fed with fresh medium on DIV 5 and 9, following the recordings on those days. The entire volume of media in the well is exchanged and any vehicle or compound treatment is renewed. Complete details are found in OP-NHEERL/ISTD/SBB/TJS/2015-03-r0 (available on request, email shafer.tim@epa.gov). Measurement of the electrical activity is non-invasive, and recordings can be made from the same plate over multiple different days of the culture. In cortical neurons, this allows for the measurement of extracellular action potentials over the period during which networks form in the MEA plate.

Q: Which outcome does the source give for `CCCCNC(=O)OCC#CI` here?
A: inactive

Q: Which outcome does the source give for `Cc1ccc(-c2c(Cl)nc(C#N)n2S(=O)(=O)N(C)C)cc1` here?
A: inactive

Q: Which outcome does the source give for `Cc1c(F)c(F)c(COC(=O)C2C(/C=C(\Cl)C(F)(F)F)C2(C)C)c(F)c1F` (configuration not stated) here?
A: inactive

Q: With `COC(=O)N(OC)c1ccccc1COc1ccn(-c2ccc(Cl)cc2)n1` as the compound, how does the AC50 read?
A: 128 nM (active)

Q: And the outcome?
A: inactive

Q: Which outcome does the source give for `CCNc1nc(Cl)nc(NC(C)C)n1` here?
A: inactive

Q: For `CCCCC(CC)COC(=O)c1ccccc1C(=O)OCC(CC)CCCC` (configuration not stated), which outcome is on record?
A: inactive

Q: With `CC(C)(C)c1ccc(CSc2cnn(C(C)(C)C)c(=O)c2Cl)cc1` as the compound, how does the AC50 read?
A: 2.8 nM (active)

Q: Which AC50 does the source give for `CO/C=C(/C(=O)OC)c1ccccc1Oc1cc(Oc2ccccc2C#N)ncn1` here?
A: 1.64 µM (active) and 17 nM (active)

Q: For `COc1ccc(C(c2ccc(OC)cc2)C(Cl)(Cl)Cl)cc1`, which outcome is on record?
A: inactive

Q: Which outcome does the source give for `N#Cc1nn(-c2c(Cl)cc(C(F)(F)F)cc2Cl)c(N)c1S(=O)C(F)(F)F` (configuration not stated) here?
A: inactive

Q: With `COP(N)(=O)SC` (configuration not stated) as the compound, how does the outcome read?
A: inactive

Q: Which outcome does the source give for `CCCCNC(=O)n1c(NC(=O)OC)nc2ccccc21` here?
A: inactive

Q: Which outcome does the source give for `C=CC1(C)OC(=O)N(c2cc(Cl)cc(Cl)c2)C1=O` (configuration not stated) here?
A: inactive

Q: With `CCOc1cc(Oc2ccc(C(F)(F)F)cc2Cl)ccc1[N+](=O)[O-]` as the compound, how does the outcome read?
A: inactive

Q: With `C=CCC1=C(C)C(OC(=O)C2C(C=C(C)C)C2(C)C)CC1=O` (configuration not stated) as the compound, how does the outcome read?
A: inactive

Q: Which outcome does the source give for `COP(=S)(OC)Oc1nc(Cl)c(Cl)cc1Cl` here?
A: inactive

Q: For `CN(C)C(=S)SSC(=S)N(C)C`, which AC50 is on record?
A: 11.6 nM (active)

Q: For `CCOC(=O)CC(SP(=S)(OC)OC)C(=O)OCC` (configuration not stated), which outcome is on record?
A: inactive

Q: For `CNC(=O)ON=CC(C)(C)SC`, which outcome is on record?
A: inactive

Q: Which outcome does the source give for `C=CCC1=C(C)[C@@H](OC(=O)[C@@H]2[C@@H](C=C(C)C)C2(C)C)CC1=O` here?
A: inactive

Q: Which outcome does the source give for `CCCCOC(=O)c1ccccc1C(=O)OCCCC` here?
A: inactive
